PubChem BioAssay (NCI)
About 79,000 compounds went through this panel and 15% of them were active in at least one assay; those are over-represented in the sample as a whole. The source made the active and inactive calls. Cut-off read from the data, not from the text of the source: active = growth inhibition above about 70%; inactive = the rest.

Columns and labels:
[1] = NCI Yeast Anticancer Drug Screen. Data for the wt1 strain (AID 149);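 note: 0% = growth of vehicle-treated wt1 cultures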; conditions: S. cerevisiae wt1 strain (SPY 50644) growth inhibition, stronger effect = higher value
Procedure, shortened: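 Readout: yeast growth inhibition, normalised to vehicle controls, in the wt1 strain exposed to test compounds.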

[2] = NCI Yeast Anticancer Drug Screen. Data for the rad50EPP+ strain (AID 151);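 note: 0% = growth of vehicle-treated control cultures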; conditions: S. cerevisiae rad50 mutant strain, stronger effect = higher value
Procedure, shortened: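 Yeast strain carrying rad50 alteration (rad50EPP+) exposed to compounds; growth inhibition measured relative to vehicle-treated controls.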

[3] = NCI Yeast Anticancer Drug Screen. Data for the mgt1 strain (AID 153); conditions: S. cerevisiae mgt1 mutant growth inhibition, stronger effect = higher value
Procedure, shortened: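 Yeast mgt1 strain (DNA repair/cell-cycle alteration panel) exposed to compounds; growth inhibition measured relative to vehicle-treated controls.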

[4] = NCI Yeast Anticancer Drug Screen. Data for the rad50 strain (AID 155);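 note: 0% = growth of vehicle-only cultures of the same strain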; conditions: S. cerevisiae rad50 strain growth inhibition, stronger effect = higher value
Procedure, shortened: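 Compounds were tested on a yeast strain with an engineered DNA damage repair alteration; the reported value is growth inhibition normalised to vehicle treatment.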

[5] = NCI Yeast Anticancer Drug Screen. Data for the mec2-1 strain (AID 157); conditions: S. cerevisiae mec2-1 strain, stronger effect = higher value
Procedure, shortened: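 mec2-1 yeast strain, carrying an alteration in DNA damage repair or cell cycle control, was exposed to compounds; growth inhibition was measured relative to vehicle-treated controls.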

[6] = NCI Yeast Anticancer Drug Screen. Data for the rad14 strain (AID 159);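 note: 0% = growth of vehicle-treated control cultures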; conditions: S. cerevisiae rad14 strain growth inhibition, stronger effect = higher value
Procedure, shortened: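 Compound-treated yeast with a defined DNA-repair lesion; growth inhibition normalised to vehicle-treated cultures.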

[7] = NCI Yeast Anticancer Drug Screen. Data for the sgs1 mgt1 strain (AID 161);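 note: 0% = growth of cultures given vehicle only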; conditions: S. cerevisiae sgs1 mgt1 strain, stronger effect = higher value
Procedure, shortened: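 Growth of a repair-deficient yeast mutant was monitored after compound treatment and expressed as inhibition relative to vehicle-treated cultures.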

[8] = NCI Yeast Anticancer Drug Screen. Data for the CLN2oe strain (AID 163);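 note: 0% = growth of vehicle-only control cultures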; conditions: S. cerevisiae CLN2oe strain, stronger effect = higher value
Procedure, shortened: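 Yeast cells carrying a defined cell-cycle control alteration were exposed to test compounds. Growth inhibition was scored against vehicle-treated control cultures.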

[9] = NCI Yeast Anticancer Drug Screen. Data for the cln2 rad14 strain (AID 165);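 note: 0% = growth equal to vehicle treated cultures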; conditions: S. cerevisiae cln2 rad14 strain, stronger effect = higher value
Procedure, shortened: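 Yeast carrying cln2 and rad14 alterations (cell cycle control and DNA damage repair) were exposed to compounds. Growth inhibition was measured against vehicle-treated controls.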

[10] = NCI Yeast Anticancer Drug Screen. Data for the bub3 strain (AID 167); conditions: S. cerevisiae bub3 mutant strain, stronger effect = higher value
Procedure, shortened: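 Growth of a checkpoint-deficient yeast mutant is measured after compound exposure. Values represent inhibition relative to vehicle.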

[11] = NCI Yeast Anticancer Drug Screen. Data for the wt2 strain (AID 169);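 note: 0% = growth of vehicle-treated yeast cultures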; conditions: S. cerevisiae wt2 strain growth inhibition, stronger effect = higher value
Procedure, shortened: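 Yeast cells were exposed to test compounds, and growth inhibition was measured relative to vehicle-treated controls.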

[12] = NCI Yeast Anticancer Drug Screen. Data for the mlh1 strain (AID 171);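 note: 0% = growth of vehicle-treated control cultures of the same strain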; conditions: S. cerevisiae mlh1 strain growth inhibition, stronger effect = higher value
Procedure, shortened: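 Yeast carrying a defined genetic alteration in DNA damage repair or cell cycle control were exposed to test compounds. Growth inhibition was measured relative to vehicle-treated controls.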

[13] = NCI Yeast Anticancer Drug Screen. Data for the sgs1 strain (AID 173);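 note: 0% = growth of vehicle-only control cultures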; conditions: S. cerevisiae sgs1 mutant, stronger effect = higher value
Procedure, shortened: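 Yeast mutant strains carrying defined defects in DNA damage repair or cell cycle control were exposed to test compounds. Growth inhibition was scored against vehicle-treated controls.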

[14] = NCI Yeast Anticancer Drug Screen. Data for the rad18 strain (AID 177); conditions: S. cerevisiae rad18 mutant growth inhibition, stronger effect = higher value
Procedure, shortened: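 Yeast carrying a defined DNA damage repair alteration were exposed to compounds. Growth inhibition was expressed relative to vehicle-treated controls.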

[15] = NCI Yeast Anticancer Drug Screen. Data for the mlh1 rad18 strain (AID 175); conditions: S. cerevisiae mlh1 rad18 strain growth inhibition, stronger effect = higher value
Procedure, shortened: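 Growth inhibition of the yeast strain was measured after compound exposure and expressed relative to vehicle-treated controls. The strain carries defined defects in DNA damage repair.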

[16] = at 5.0 µM (retest, dose inferred, filed as 0.5)
[17] = at 50.0 µM (retest, dose inferred, filed as 5.0)

Measured: growth inhibition

O=[N+]([O-])c1cccc2nc3ccccc3c(NCCC[N+]3([O-])CCOCC3)c12
inactive: [1]; at 1.2 µM -78% | [1]; at 3.7 µM 5% | [1]; at 11.0 µM 16% | [1]; at 33.0 µM 47% | [2]; at 1.2 µM 6% | [2]; at 3.7 µM 19% | [2]; at 11.0 µM 42% | [3]; at 1.2 µM 1% | [3]; at 3.7 µM 5% | [3]; at 11.0 µM 17% | [3]; at 33.0 µM 55% | [4]; at 1.2 µM 37% | [4]; at 3.7 µM 65% | [4]; [16] 37% | [5]; at 1.2 µM 7% | [5]; at 3.7 µM 41% | [5]; [16] 9% | [6]; at 1.2 µM 38% | [8]; at 1.2 µM -15% | [8]; at 3.7 µM -13% | [8]; at 11.0 µM 10% | [8]; at 33.0 µM 55% | [10]; at 1.2 µM -9% | [10]; at 3.7 µM -13% | [10]; [16] -6% | [10]; at 11.0 µM -9% | [10]; at 33.0 µM 14% | [10]; at 50.0 µM 34.4% | [11]; at 1.2 µM -3% | [11]; at 3.7 µM -1% | [11]; at 11.0 µM 3% | [11]; at 33.0 µM 34% | [12]; at 1.2 µM 1% | [12]; at 3.7 µM 5% | [12]; at 11.0 µM 21% | [12]; at 33.0 µM 62% | [13]; at 1.2 µM 63%
active: [1]; at 100.0 µM 87% | [2]; at 33.0 µM 79% | [2]; at 100.0 µM 92% | [3]; at 100.0 µM 85% | [4]; at 11.0 µM 88% | [4]; at 33.0 µM 94% | [4]; [17] 92% | [4]; at 50.0 µM 83.4% | [4]; at 100.0 µM 95% | [5]; at 11.0 µM 89% | [5]; at 33.0 µM 97% | [5]; [17] 98% | [5]; at 50.0 µM 82.8% | [5]; at 100.0 µM 97% | [6]; at 3.7 µM 87% | [6]; at 11.0 µM 96% | [6]; at 33.0 µM 98% | [6]; at 100.0 µM 97% | [7]; [16] 73% | [7]; [17] 93% | [7]; at 50.0 µM 79.6% | [8]; at 100.0 µM 91% | [9]; [16] 86% | [9]; [17] 98% | [9]; at 50.0 µM 94.6% | [10]; [17] 75% | [10]; at 100.0 µM 84% | [11]; at 100.0 µM 93% | [12]; at 100.0 µM 92% | [13]; at 3.7 µM 79% | [13]; at 11.0 µM 85% | [13]; at 33.0 µM 89% | [13]; at 100.0 µM 93% | [14]; at 1.2 µM 95% | [14]; at 3.7 µM 95% | [14]; at 11.0 µM 96% | [14]; at 33.0 µM 97% | [14]; at 100.0 µM 95%

C=Cc1c(C)c(O)cc2c1-c1ccc(O)c(C)c1CC2
inactive: [1]; at 1.2 µM -8% | [1]; at 3.7 µM -4% | [1]; at 11.0 µM -11% | [2]; at 1.2 µM 1% | [2]; at 3.7 µM 24% | [2]; at 11.0 µM 16% | [2]; at 33.0 µM 40% | [3]; at 1.2 µM -18% | [3]; at 3.7 µM -1% | [3]; at 11.0 µM -3% | [4]; at 1.2 µM -20% | [4]; at 3.7 µM -3% | [4]; [16] 46% | [4]; at 11.0 µM 12% | [4]; at 50.0 µM -24.6% | [5]; at 1.2 µM -19% | [5]; at 3.7 µM -8% | [5]; [16] 22% | [5]; at 11.0 µM -7% | [5]; at 50.0 µM -52.2% | [6]; at 1.2 µM -21% | [6]; at 3.7 µM -21% | [6]; at 11.0 µM -19% | [7]; [16] 55% | [7]; at 50.0 µM -18.5% | [8]; at 1.2 µM 10% | [8]; at 3.7 µM 5% | [8]; at 11.0 µM 26% | [9]; [16] 12% | [9]; [17] 59% | [9]; at 50.0 µM 10.6% | [10]; at 1.2 µM -9% | [10]; at 3.7 µM -11% | [10]; [16] 28% | [10]; at 11.0 µM 5% | [10]; at 50.0 µM -43.2% | [11]; at 1.2 µM -63% | [11]; at 3.7 µM -43% | [11]; at 11.0 µM 37% | [11]; at 33.0 µM 46% | [12]; at 1.2 µM 12% | [12]; at 3.7 µM -8% | [12]; at 11.0 µM 3% | [13]; at 1.2 µM -7% | [13]; at 3.7 µM 16% | [13]; at 11.0 µM 36% | [15]; [16] 69% | [14]; at 1.2 µM -25% | [14]; at 3.7 µM -7% | [14]; at 11.0 µM 4%
active: [1]; at 33.0 µM 98% | [1]; at 100.0 µM 98% | [2]; at 100.0 µM 98% | [3]; at 33.0 µM 98% | [3]; at 100.0 µM 99% | [4]; at 33.0 µM 97% | [4]; [17] 75% | [4]; at 100.0 µM 99% | [5]; at 33.0 µM 98% | [5]; [17] 97% | [5]; at 100.0 µM 98% | [6]; at 33.0 µM 97% | [6]; at 100.0 µM 98% | [7]; [17] 93% | [8]; at 33.0 µM 98% | [8]; at 100.0 µM 99% | [10]; at 33.0 µM 98% | [10]; [17] 97% | [10]; at 100.0 µM 99% | [11]; at 100.0 µM 88% | [12]; at 33.0 µM 98% | [12]; at 100.0 µM 99% | [13]; at 33.0 µM 98% | [13]; at 100.0 µM 99% | [15]; [17] 87% | [15]; at 50.0 µM 89.3% | [14]; at 33.0 µM 98% | [14]; at 100.0 µM 99%
